The source made the active and inactive calls.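 Rule for the calls, unless noted: active = GFP response above 150% of the DMSO level; inconclusive = fewer than 70 events counted for a yeast strain; inactive = the rest.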
What was measured:
[1] = hit retest on RPL19A-GFP reporter strain – cell-based, S. cerevisiae, flow cytometry, cherry picks, mother/daughter gates, confirmation (AID 2270;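 active = GFP response below 50% of the DMSO control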); settings: 3 h, at 10 µM, stronger effect = lower value, 100 = same GFP as DMSO wells
[2] = yeast TOR pathway reporter LAP4-GFP change – cell-based, cherry picks, flow cytometry, mother/daughter gates, confirmation (AID 2271;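 active = GFP response above 150% of the DMSO control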;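 note: ratio of sample to DMSO plate mean so 100% equals DMSO level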); settings: S. cerevisiae LAP4-GFP strain, 3 h, at 10 µM, stronger effect = higher value, 100 means same as DMSO control
[3] = TOR pathway reporter MEP2-GFP, retest of hits – S. cerevisiae, flow cytometry GFP, cherry picks, confirmation (AID 2272;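 active = GFP response above 150% of the DMSO control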;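 note: ratio of well signal to plate DMSO mean so 100% equals DMSO level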); settings: S. cerevisiae MEP2-GFP strain, 3 h, at 10 µM, stronger effect = higher value
[4] = yeast AGP1-GFP fluorescence change, single-dose – cell-based, flow cytometry, S. cerevisiae, cherry picks, confirmation (AID 2273);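 note: median GFP channel fluorescence over the whole cell population gate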; settings: S. cerevisiae AGP1-GFP strain, 3 h, at 10 µM
[5] = TOR pathway CIT2 reporter hit retest – S. cerevisiae, GFP fusion, cherry picks, mother/daughter gates, confirmation (AID 2274); settings: S. cerevisiae CIT2-GFP strain, flow cytometry, 3 h, at 10 µM, stronger effect = higher value
[6] = measured here: daughter cell gate
[7] = measured here: mother cell gate
[8] = measured here: daughter cell gate response
[9] = measured here: mother cell gate response

| SMILES | GFP response vs DMSO [1] | GFP response vs DMSO [1, 6] [%] | GFP response vs DMSO [1, 7] [%] | GFP response relative to DMSO [2] | GFP response relative to DMSO [2, 8] [%] | GFP response relative to DMSO [2, 9] [%] | GFP response vs DMSO [3] | GFP response, % of DMSO [4] | GFP response, % of DMSO [5] | GFP response, % of DMSO [5, 6] [%] | GFP response, % of DMSO [5, 7] [%] |
| --- | --- | --- | --- | --- | --- | --- | --- | --- | --- | --- | --- |
| C=CCNC(=O)/C(C#N)=C/c1c(N(Cc2ccccc2)Cc2ccccc2)nc2ccccn2c1=O | 98.8% (inactive) | 98.6 | 98.8 | 99.8% (inactive) | 99.7 | 99.2 | 103% (inactive) | 101% (inactive) | 94.7% (inactive) | 96.8 | 94.7 |
| CCOc1ccc(C(Nc2cccnc2)c2cc(Cl)c3cccnc3c2O)cc1 (stereo not drawn) | 99.6% (inactive) | 104 | 95.6 | 164% (active) | 144 | 170 | 122% (inactive) | 93.9% (inactive) | 101% (inactive) | 108 | 94.9 |
| Cc1ccc(C(=O)NNC(=S)NC(=O)c2ccco2)cc1 | 112% (inactive) | 113 | 109 | 120% (inactive) | 117 | 121 | 115% (inactive) | 103% (inactive) | 108% (inactive) | 114 | 102 |
| CCC(=O)Nc1ccc(NC(=O)c2cc3ccccc3o2)cc1 | 103% (inactive) | 99.3 | 104 | 99.5% (inactive) | 99.1 | 98.4 | 101% (inactive) | 101% (inactive) | 97.3% (inactive) | 95.6 | 96.8 |
| Cc1ccc(N2C(=O)C3C4C=CC(CNC(=S)N5CCN(c6ccccc6)CC5)(O4)C3C2=O)cc1 (stereo not drawn) | 102% (inactive) | 101 | 101 | 89% (inactive) | 94.1 | 92.1 | 100% (inactive) | 96.5% (inactive) | 110% (inactive) | 105 | 113 |
| CCCc1[nH]nc2c1C(c1cccc(OC(=O)c3ccco3)c1)C(C#N)=C(N)O2 (stereo not drawn) | 98.5% (inactive) | 96.7 | 96.7 | 97.7% (inactive) | 96 | 98.4 | 99.3% (inactive) | 106% (inactive) | 104% (inactive) | 103 | 104 |
| C=CCn1c(=O)c(C(=O)NCCc2ccccc2)c(O)c2ccccc21 | 98.4% (inactive) | 98.9 | 100 | 90.2% (inactive) | 89.6 | 91.9 | 96.2% (inactive) | 102% (inactive) | 99.7% (inactive) | 99.1 | 101 |
| CC(=O)N(\C=C/C=C/C=C1\Sc2ccccc2C1=O)c1ccccc1 | 110% (inactive) | 106 | 108 | 153% (active) | 145 | 152 | 238% (active) | 112% (inactive) | 131% (inactive) | 128 | 131 |
| O=C(CCS(=O)(=O)Cc1ccccc1F)NCCc1ccc(Cl)cc1 | 97.8% (inactive) | 102 | 93.7 | 101% (inactive) | 99 | 101 | 101% (inactive) | 99.1% (inactive) | 100% (inactive) | 99.3 | 99.3 |
| Cc1nc(Sc2ccc(Cl)cc2)c(C#N)c(C)c1[N+](=O)[O-] | 100% (inactive) | 100 | 98.2 | 91.8% (inactive) | 94.4 | 91.3 | 108% (inactive) | 94.3% (inactive) | 104% (inactive) | 105 | 103 |
| CN1CCN(CC(=O)N2CCn3c4c(c5cc(C6CCCCC6)ccc53)CCCC42)CC1 (stereo not drawn) | 90.7% (inactive) | 86.4 | 92.7 | 116% (inactive) | 109 | 119 | 108% (inactive) | 95.8% (inactive) | 90.7% (inactive) | 89 | 88.6 |
| Cc1cc(NCCCn2ccnc2)n2ncc(-c3ccccc3)c2n1 | 96.6% (inactive) | 99.1 | 96.7 | 95.7% (inactive) | 94.2 | 96.2 | 99% (inactive) | 104% (inactive) | 100% (inactive) | 101 | 101 |
| O=C(O)CCc1ccc(-c2ccccc2)o1 | 94.4% (inactive) | 92.6 | 96.4 | 139% (inactive) | 138 | 138 | 96.2% (inactive) | 93.1% (inactive) | 94% (inactive) | 95.4 | 92.6 |
| CN1CCN(C(c2ccc(C(F)(F)F)cc2)c2ccc3cccnc3c2O)CC1 (stereo not drawn) | 93.6% (inactive) | 87.3 | 86.7 | 216% (active) | 190 | 218 | 109% (inactive) | 87.4% (inactive) | 97.3% (inactive) | 95.6 | 94.4 |
| CCc1cccc(C)c1NC(=O)CC1Oc2ccc(C)cc2NC1=O (stereo not drawn) | 99.3% (inactive) | 99.5 | 100 | 90.6% (inactive) | 91.3 | 91.3 | 101% (inactive) | 101% (inactive) | 98.6% (inactive) | 97.6 | 98.2 |
| COc1cc(NC(=O)c2cc3ccccc3o2)ccc1NC(=O)c1ccco1 | 99% (inactive) | 97.9 | 98.9 | 96.7% (inactive) | 97.6 | 96.1 | 102% (inactive) | 94.1% (inactive) | 104% (inactive) | 105 | 103 |
| O=S(=O)(c1ccc(Cl)cc1)c1snnc1-c1ccccc1 | 93.7% (inactive) | 92.2 | 96.6 | 126% (inactive) | 123 | 129 | 98.8% (inactive) | 102% (inactive) | 95.9% (inactive) | 92.1 | 96.7 |

| SMILES | GFP response vs DMSO [1] | GFP response vs DMSO [1, 6] [%] | GFP response vs DMSO [1, 7] [%] | GFP response relative to DMSO [2] | GFP response relative to DMSO [2, 8] [%] | GFP response relative to DMSO [2, 9] [%] | GFP response vs DMSO [3] | GFP response, % of DMSO [4] | GFP response, % of DMSO [5] | GFP response, % of DMSO [5, 6] [%] | GFP response, % of DMSO [5, 7] [%] |
| --- | --- | --- | --- | --- | --- | --- | --- | --- | --- | --- | --- |
| Cc1cc(C)c(S(=O)(=O)NCC23C=CC(O2)C2C(=O)N(c4ccccc4)C(=O)C23)c(C)c1 (stereo not drawn) | 102% (inactive) | 103 | 103 | 105% (inactive) | 105 | 108 | 102% (inactive) | 100% (inactive) | 104% (inactive) | 101 | 105 |
| CN(C)c1ccc(/C=C/c2cc[n+](C)cc2)cc1 | 111% (inactive) | 109 | 109 | 160% (active) | 168 | 159 | 215% (active) | 109% (inactive) | 149% (inactive) | 129 | 134 |
| CCS(=O)(=O)N1N=C(c2ccccc2)CC1c1ccc2nccnc2c1 (stereo not drawn) | 98.4% (inactive) | 98.9 | 99.3 | 105% (inactive) | 103 | 104 | 116% (inactive) | 104% (inactive) | 105% (inactive) | 105 | 107 |
| O=c1c2c(-c3cccs3)csc2ncn1/N=C/c1ccccn1 | 98.4% (inactive) | 95.2 | 96.5 | 119% (inactive) | 112 | 121 | 99% (inactive) | 99.2% (inactive) | 91.5% (inactive) | 92 | 89.5 |
| C/C(=N\NC(=O)c1cccc(Br)c1)c1ccc(Br)cc1 | 96.7% (inactive) | 98.7 | 95 | 106% (inactive) | 97.5 | 107 | 103% (inactive) | 98.8% (inactive) | 98.6% (inactive) | 101 | 98.2 |
| Cc1cc(N2CCC(C)CC2)n2nc(C)c(-c3ccccc3)c2n1 | 101% (inactive) | 101 | 101 | 97.7% (inactive) | 93.6 | 97.5 | 104% (inactive) | 98.4% (inactive) | 101% (inactive) | 102 | 99.1 |
| COc1cc(/C=N/Nc2nc(C)cc(=O)[nH]2)ccc1O | 100% (inactive) | 104 | 98.8 | 87.2% (inactive) | 89.3 | 86.7 | 106% (inactive) | 105% (inactive) | 117% (inactive) | 121 | 115 |
| O=C(Nc1cc(Sc2ccccn2)cc([N+](=O)[O-])c1)c1cccc(F)c1 | 96.9% (inactive) | 96.1 | 95.9 | 101% (inactive) | 96 | 102 | 106% (inactive) | 95.7% (inactive) | 97.2% (inactive) | 95.8 | 94.9 |
| O=S(=O)(Nc1nc2ccccc2nc1Cl)c1ccc2ccccc2c1 | 98.4% (inactive) | 97.9 | 98.1 | 95.7% (inactive) | 92.6 | 97.3 | 96.8% (inactive) | 95.9% (inactive) | 88.6% (inactive) | 88.4 | 88.2 |
| Cc1ccc(S(=O)(=O)c2ccc([N+](=O)[O-])cn2)cc1 | 93.2% (inactive) | 99.5 | 84.5 | 185% (active) | 156 | 177 | 139% (inactive) | 115% (inactive) | 103% (inactive) | 114 | 93.4 |
| COc1ccc(/C=N\NC(=O)c2cc(OCC(F)(F)F)ccc2OCC(F)(F)F)cc1 | 93.7% (inactive) | 97.9 | 94 | 96.7% (inactive) | 97.6 | 98.3 | 102% (inactive) | 94.8% (inactive) | 98.3% (inactive) | 99.1 | 95 |
| CCOC(=O)/C(=C\c1cn(C)c2ccccc12)[N+](=O)[O-] | 98.2% (inactive) | 93.4 | 93.6 | 204% (active) | 163 | 202 | 111% (inactive) | 84.2% (inactive) | 86.9% (inactive) | 88.1 | 76 |
| CS(=O)(=O)c1sc(C#N)c2c1C(=O)CC(c1ccccc1)C2 (stereo not drawn) | 103% (inactive) | 111 | 96.6 | 174% (active) | 168 | 179 | 116% (inactive) | 117% (inactive) | 105% (inactive) | 111 | 95.7 |
| COC(=O)c1cc(S(=O)(=O)Nc2nn(C)c3ccccc23)oc1C | 97.2% (inactive) | 98.1 | 97.1 | 96.7% (inactive) | 97.6 | 94 | 100% (inactive) | 95% (inactive) | 99.7% (inactive) | 101 | 99.7 |
| CCCN(c1ccccc1F)S(=O)(=O)c1cc(-c2cc(C)no2)ccc1OC | 95.6% (inactive) | 95.6 | 96.1 | 97.9% (inactive) | 96 | 98.3 | 102% (inactive) | 95.6% (inactive) | 95.5% (inactive) | 95.4 | 95 |
| CN1CC(=O)NC1=NC(=O)C12CC3CC(CC(C3)C1)C2 | 95% (inactive) | 93.9 | 96 | 102% (inactive) | 97.9 | 103 | 97.5% (inactive) | 92.3% (inactive) | 93.5% (inactive) | 94.6 | 92.1 |

Source: PubChem BioAssay
